Screens deposited in PubChem by National Center for Advancing Translational Sciences (NCATS).
Rows were chosen to be rich in hits. Some 19% of all compounds tested hit in one or more screens of this group.
KB-3-1 cytotox = KB-3-1 parental cell cytotoxicity | KB-3-1 viability, CellTiter-Glo ATP luminescence, 72 h | Potency, µM (titrated, usually from 46.1 µM), actives largely listed as cytotoxic | 1.4% of 400,000 active; further: nearly all actives have a fitted effect of over 60% in size
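Cytotoxicity in the drug-sensitive parental line KB-3-1 was scored as loss of CellTiter-Glo luminescence following 72 h incubation with compound. Values come from curve fitting of normalized concentration-response data.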
TDP1 cell noCPT = qHTS for Inhibitors of human tyrosyl-DNA phosphodiesterase 1 (TDP1): qHTS in cells in absence of CPT; Potency, µM (highest dose often 46.2 µM), without a hit: top-dose activity change, negative = growth inhibition, actives largely listed as inhibitors; AID 686978, 2013; 15% of 420,000 active; DT40 Tdp1-/- hTDP1 cells, no CPT, ATP luminescence, 48 h; further: nearly all actives have a fitted effect of over 55% in size
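Chicken DT40 Tdp1-/- cells stably complemented with human TDP1 were seeded at 400 cells/well with DMSO in place of 20 nM camptothecin. After compound pinning, cells grew at least 48 hr at 37 °C; viability read by CellTiter-Glo luminescence.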
KB-V1 MDR tox = kills drug-selected multidrug resistant KB-V1 cells. KB-V1 MDR cells viability, CellTiter-Glo, 72 h. Potency, µM (top dose mostly 46.1 µM), usual class: cytotoxic. 3.4% of 400,000 active; further: nearly all actives have a fitted effect of over 60% in size
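Drug-selected KB-V1 cells, grown in DMEM lacking phenol red with 10% FBS, receive compound titrations; after three days at 37 degrees C, surviving cell ATP is quantified by CellTiter-Glo luminescence and responses normalized and curve-fitted.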
HT1080-NT tox = kills 2HG-producing HT-1080-NT fibrosarcoma cells. HT-1080-NT fibrosarcoma viability, CellTiter-Glo ATP luminescence, 48 h. Potency, µM (titrated, usually from 46.1 µM), inactives show at the highest dose activity, negative = less viability, actives largely listed as cytotoxic. 1.6% of 360,000 active. AID 686970;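 further: NT is the 2HG producing partner of a matched IDH1 knockdown line; 0% = DMSO-treated cells and -100% = media-only wells without cells; nearly all actives have a fitted effect of over 55% in size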
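Luminescent CellTiter-Glo readout after 48 hours of compound exposure at 37 degrees C defined viability of HT-1080-NT cells. Activity was normalized to DMSO wells and cell-free media wells; concentration-response curves were fitted and assigned curve classes.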
TDP1 cell CPT = growth inhibition of DT40 Tdp1-/-;hTDP1 cells with camptothecin (screen for TDP1 inhibitors). Potency, µM (highest dose often 46.2 µM), for inactives: at the top dose activity change, negative = growth inhibition, actives largely listed as inhibitors. 12% of 420,000 active. chicken DT40 Tdp1-/-;hTDP1 cells + 20 nM CPT, ATP luminescence, 48 h. AID 686979; further: nearly all actives have a fitted effect of over 55% in size
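Cell growth measured by CellTiter-Glo luminescence after a minimum 48 h, 37 C compound exposure with 20 nM CPT in Tdp1-knockout DT40 cells stably expressing hTDP1, seeded 400/well; qHTS titration format.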
HT1080 IDH1KD tx = HT-1080 IDH1 knockdown cell toxicity (counter line); Potency, µM (top dose mostly 46.1 µM), inactives show top-dose activity, negative = toxicity, actives largely listed as cytotoxic; HT-1080 IDH1 knockdown viability, ATP luminescence, 48 h; AID 686971; 2% of 360,000 active;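 further: 0% = DMSO wells and -100% = cell-free medium wells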
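After a 2 h attachment period, IDH1KD HT-1080 cells took pin-transferred compound for 48 h at 37 °C; ATP-based luminescence after 10 min room-temperature reagent incubation reported viability.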
* marks the source's active call; other numbers are inactive results; i = inactive; ? = inconclusive; nt = no result given; [ ] = another dose, or the depositor's remark. The call rests on the fitted dose curve; in most records, active means well fitted curve in the direction sought with a large enough effect; inconclusive means small, poorly fitted or top-dose-only effect, or another doubt; inactive means no such curve, though single readings can be large; an effect the other way counts as inactive or inconclusive. Unless noted, on the % scale 0 is the no-effect control and ±100 the full control effect; potency means the concentration at half of the fitted maximal effect.

SMILES | KB-3-1 cytotox | TDP1 cell noCPT | KB-V1 MDR tox | HT1080-NT tox | TDP1 cell CPT | HT1080 IDH1KD tx
COc1cccc(NCc2nnc(SC(C(=O)N(C)C)c3ccccc3)n2C2CCCCC2)c1 (configuration not stated) | i | -27.2% | i | nt | 6.0% | nt
Cc1c(C(=O)NCCN2CCC(c3ccccc3)CC2)cnn1-c1nccc(-c2cccs2)n1 | nt | ? | nt | nt | 7.6%[9.04 µM] | nt
COc1ccc(Cl)cc1Nc1cc(C)nc2ncnn12 | i | -21.7% | i | -1.0% | 2.5% | 0.1%
Cc1ccc(CNc2ccc3c(c2)OCO3)cc1 | ? | 20.6µM* | ? | ? | ? | ?
CCOC(=O)c1cc(S(=O)(=O)Nc2ccc(OC)c(Cl)c2)[nH]n1 | i | -21.8% | ? | nt | ? | nt
CNc1ccc(-c2nc(-c3ccccn3)no2)cc1[N+](=O)[O-] | i | -16.9% | i | nt | -10.7% | nt
Fc1ccccc1/C=C/c1ccc2ccccc2n1 | ? | ? | ? | -9.3% | ? | -3.0%
CC(C)(C)c1ccc(C(=O)NCCCN2CCN(CCCNC(=O)c3ccc(C(C)(C)C)cc3)CC2)cc1 | ? | 9.2µM* | 18.4µM* | 18.4µM* | 9.2µM* | ?
O=C(NCC(c1cccs1)N1CCOCC1)c1cccc([N+](=O)[O-])c1 (configuration not stated) | i | 0.8% | i | ? | 4.9% | ?
CCC(Oc1ccccc1)C(=O)N[C@@H]1C(=O)N2[C@@H]1SC(C)(C)[C@@H]2C(=O)O (some centres not stated) | nt | 0.4% | nt | nt | 0.3% | nt
CCOC(=O)c1c(-c2ccc(C)cc2C)csc1NC(=O)c1ccccc1Cl | i | ? | ? | nt | ? | nt
CCCCCCn1c(N2CCN(c3cccc(Cl)c3)CC2)nc2c1c(=O)[nH]c(=O)n2C | ? | 23.1µM* | 16.4µM* | -0.3% | ? | -5.5%
O=C(Nc1ccc2oc(-c3ccc(Br)cc3)nc2c1)c1cc2ccccc2o1 | i | 10.3µM* | ? | nt | ? | nt
O=C(OCn1ncc(Cl)c(Cl)c1=O)c1ccccc1Cl | 3.66µM* | 4.61µM* | ? | 7.31µM* | 2.31µM* | 5.8µM*
Cc1ccc2c(c1)c1c(c(=O)n(-c3cccc(Cl)c3)c(=O)n1CC(=O)NCCC1=CCCCC1)n2C | i | 1.4% | i | nt | -1.9% | nt
CCn1cc(C(=O)O)c(=O)c2cc(F)c(N3CCN(S(=O)(=O)c4ccc5c(c4)OCCO5)CC3)cc21 | i | ? | i | 13.7% | 20.6µM* | 2.4%
Cc1ccc(NC(=O)CCC(=O)NNC(=O)c2ccccc2Cl)c(C)c1 | i | ? | i | -1.8% | 10.6% | 8.1%
O=C(Nc1ccccc1N1CCOCC1)C1=NN(c2ccccc2)C(=O)CC1 | ? | ? | ? | ? | -45.6% | -20.6%
CCOc1ccccc1N1CC(c2nc3ccccc3n2CCCCOc2cc(C)ccc2C)CC1=O (configuration not stated) | i | ? | i | nt | 25.9µM* | nt
CCOc1ccccc1NC(=O)COC(=O)c1ccc2ccccc2n1 | i | 6.7% | i | 2.0% | -9.1% | -5.9%
Cc1cccc(N(Cc2ccccc2)C(=O)c2ccc(C)c(S(=O)(=O)N3CCOCC3)c2)c1 | i | 13µM* | i | 10.5%[9.24 µM] | 16.4µM* | -10.5%
CC(C)C[C@H]1CN=C(Nc2ccccc2)N1CCCC1CCCC1 | ? | 5.17µM* | ? | ? | 14.6µM* | -27.0%
COc1ccccc1/C=N\Nc1cn[nH]c(=O)c1Cl | i | ? | 8.2µM* | -28.6% | 7.3% | ?
COC(=O)C1(C)CCCC2(C)C3CCC(C(C)C)C(CO)C3C(CO)CC12 (configuration not stated) | i | ? | ? | -18.6% | ? | -6.3%
COc1cc(OC)c(OC)cc1CN1CCCC(C(=O)N2CCCCC2)C1 (configuration not stated) | i | -11.2% | i | -3.4% | -8.4% | 6.8%
SMILES | KB-3-1 cytotox | TDP1 cell noCPT | KB-V1 MDR tox | HT1080-NT tox | TDP1 cell CPT | HT1080 IDH1KD tx
Cn1c(=O)n(C)c2cc([N+](=O)[O-])c(N3CCN(C(=O)c4ccc(F)cc4)CC3)cc21 | i | ? | ? | 2.5% | 18.4µM* | -16.0%
Cc1coc2c1c(C)cc1oc(=O)cc(C)c12 | i | 5.7% | i | nt | 19.3% | nt
CCS(=O)(=O)c1ncc(N(Cc2ccccc2)Cc2ccco2)c(C(=O)Nc2ccc(C)c(C)c2)n1 | i | 11.6µM* | i | nt | 20.6µM* | nt
CCNC(=O)CC1SC(=Nc2ccc(Cl)cc2)N(CC)C1=O (configuration not stated) | i | 20.6µM* | ? | 0.9% | ? | -3.3%
O=C(c1cccc(Cl)c1)N1CCC(c2nc3ccccc3[nH]2)CC1 | ? | ? | i | 0.0% | 6.0% | 4.3%
Cc1ccccc1OCC(=O)Nc1ccc2nc(SCCOc3ccccc3)sc2c1 | i | -6.9% | ? | nt | -17.1% | nt
COC(=O)c1c(NC(=O)c2cccc(N3C(=O)CCC3=O)c2)sc2c1CCN(C(C)=O)C2 | i | -10.2% | i | 20.1% | 4.7% | 9.6%
Cc1nnc(N2CCCC(C(=O)NCCc3ccc(Cl)cc3)C2)c2nn(-c3ccccc3)c(C)c12 (configuration not stated) | i | ? | i | nt | ? | nt
CC(C)(C)c1ccc(NC(=O)C(=O)C2C(=O)Nc3ccccc32)cc1 (configuration not stated) | i | 13µM* | i | -0.9% | ? | 2.1%
Cc1ccc(NC2CCCN(C(=O)c3cccc4nccnc34)C2)cc1C (configuration not stated) | i | -3.6% | ? | 6.7% | -0.2% | 15.5%
COc1ccc(C2NC(=O)NC3=C2CCc2ccccc23)cc1 (configuration not stated) | 18.4µM* | ? | 13µM* | 14.6µM* | ? | 18.4µM*
O=C(NC(CSCc1ccccc1)C(=O)N/N=C/c1ccc(O)cc1O)c1ccc([N+](=O)[O-])cc1 (configuration not stated) | ? | 4.47µM* | i | 2.82µM* | 7.08µM* | 0.891µM*
CCCC(=O)Nc1ccc2c(c1)nc(CN1CCN(C(=O)OCC)CC1)n2C(C)C | nt | 0.0651µM* | nt | nt | 0.651µM* | nt
CCc1ccc2c(c1)-c1ccccc1S(=O)(=O)N2CC(=O)N1CCCCC1 | i | ? | i | nt | ? | nt
CCN(CC)c1ccc(NC(=O)CCc2c(C)nc3ncnn3c2C)c(C)c1 | i | ? | i | nt | -1.1% | nt
O=C(CSc1nnc(-c2ccco2)n1-c1ccccc1)N1CCN(C(=O)c2ccco2)CC1 | i | 23.1µM* | i | -2.1% | ? | -23.0%
